Hits are enriched below; roughly 12% of the tested compounds scored in any of these assays.
G9a block: inhibitors of human histone lysine methyltransferase G9a; Q96KQ7; G9a H3K9 monomethylation, AlphaScreen, 2 h; Potency, µM (series often up to 102 µM), most hits filed as inhibitors; actives 8.8% (n = 350,000); note: nearly all actives have a fitted effect of over 75% in size
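Enzyme 20 nM + cpd, 15 min RT; add b-H3K9 pep 500 nM / SAM 20 uM; 2 h RT; anti-H3K9me1 Ab 0.5 ug/mL + SA donor / anti-rabbit acceptor beads 20 ug/mL each, 10 min; AlphaScreen read.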
JMJD2A Tudor: blocks the human JMJD2A Tudor domain; O75164; AlphaScreen JMJD2A-Tudor / H3K4me3 peptide binding; Potency, µM (top dose mostly 114 µM), hits mostly inhibitors; actives 4.4% (n = 390,000); note: nearly all actives have a fitted effect of over 50% in size
BAZ2B block: blocks human BAZ2B; actives 4.4% (n = 360,000); AlphaScreen BAZ2B-H3K14Ac peptide displacement; Potency, µM (titrated, usually from 114 µM), usual class: inhibitors; Q9UIF8; note: nearly all actives have a fitted effect of over 60% in size
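Complex of BAZ2B and biotin-H3K14Ac (50 nM apiece) forms over 30 min at RT, then faces library compounds up to 110 uM for another 30 min; AlphaScreen beads added, 20 min dark incubation, luminescence read.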
Sfp inh: Sfp phosphopantetheinyl transferase inhibition; Biochemical Sfp PPTase activity, qHTS; Potency, µM, most hits filed as inhibitors; actives 3.5% (n = 310,000); AID 1490;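 note: the enzyme is Sfp with the accession as filed and its product quenches rhodamine fluorescence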
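Buffer: 50 mM Hepes-Na pH 7.6, 10 mM MgCl2, 0.01% Nonidet P-40, 0.01% BSA. Enzyme 15 nM, pre-exposed to compound 15 min; substrates then added and fluorescence change tracked over 30 min.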
HP1b chromo inh: HP1-beta chromodomain-methylated histone interaction inhibition; AlphaScreen HP1-beta / biotin-H3K9me3 peptide binding; Potency, µM (series often up to 114 µM), hits mostly inhibitors; actives 0.56% (n = 390,000); AID 540317; note: nearly all actives have a fitted effect of over 70% in size
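HP1-beta protein (50 nM final) preincubated 30 min at room temperature with biotinylated H3(1-18)K9me3 peptide (50 nM) in PBS pH 7.4, 0.01% Tween-20, then compound added for 30 min. AlphaScreen streptavidin donor/nickel chelate acceptor beads (10 ug/mL final), 30 min dark, luminescence read.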
L3MBTL1 inh: blocks human L3MBTL1. AID 485360. actives 0.66% (n = 230,000). Potency, µM (top dose mostly 57.1 µM), hits mostly inhibitors. AlphaScreen L3MBTL1–H3K9me1 peptide binding. Q9Y468; note: nearly all actives have a fitted effect of over 60% in size
Target sequence (Q9Y468 whole entry, looked up): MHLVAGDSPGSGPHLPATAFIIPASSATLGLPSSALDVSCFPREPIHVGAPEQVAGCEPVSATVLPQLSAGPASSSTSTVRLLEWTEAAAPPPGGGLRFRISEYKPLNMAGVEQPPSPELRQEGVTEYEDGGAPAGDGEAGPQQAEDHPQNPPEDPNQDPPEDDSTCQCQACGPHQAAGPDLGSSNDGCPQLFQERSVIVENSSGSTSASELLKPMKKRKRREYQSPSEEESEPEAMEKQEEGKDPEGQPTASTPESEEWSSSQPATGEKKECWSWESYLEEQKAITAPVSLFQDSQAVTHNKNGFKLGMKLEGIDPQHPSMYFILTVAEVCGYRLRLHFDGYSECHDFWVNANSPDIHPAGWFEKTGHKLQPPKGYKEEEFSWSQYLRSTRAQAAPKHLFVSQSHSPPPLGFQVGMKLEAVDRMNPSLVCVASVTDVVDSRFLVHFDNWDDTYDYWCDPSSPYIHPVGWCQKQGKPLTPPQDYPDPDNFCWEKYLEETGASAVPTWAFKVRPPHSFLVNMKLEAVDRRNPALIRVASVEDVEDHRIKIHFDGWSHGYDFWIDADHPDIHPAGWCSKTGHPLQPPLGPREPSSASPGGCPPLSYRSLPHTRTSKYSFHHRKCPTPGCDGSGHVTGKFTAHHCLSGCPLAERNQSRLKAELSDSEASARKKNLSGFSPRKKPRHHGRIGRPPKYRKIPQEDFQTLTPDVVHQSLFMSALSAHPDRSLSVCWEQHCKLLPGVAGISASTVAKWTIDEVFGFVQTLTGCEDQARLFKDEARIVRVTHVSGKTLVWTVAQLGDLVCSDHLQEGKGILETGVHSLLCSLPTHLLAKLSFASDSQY
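Displacement of a biotinylated histone H3(1-15) peptide monomethylated at Lys9 (75 nM) from L3MBTL1 (50 nM) was measured by AlphaScreen after a 30 min room-temperature compound incubation; cefsulodin titration served as intraplate control.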
Each line names hits and unclear results; the compound was inactive in the other large screens; ! = not confirmed by another sample. Calls come from the whole dose curve; as a rule, active = well fitted curve in the direction sought with a large enough effect; inconclusive = small, poorly fitted or top-dose-only effect, or another doubt; inactive = no such curve, though single readings can be large; an effect the other way counts as inactive or inconclusive.

C/C=C\C=C/C(=O)Nc1cccc(C2=NOC3(C2)C[C@@H](C(N)=O)N(C(=O)c2ccccc2)C3)c1 (stereo partly drawn)	G9a block inconclusive, Sfp inh 11.2µM (no result: JMJD2A Tudor, HP1b chromo inh, L3MBTL1 inh)
Cc1ccc(CNC(=O)Cc2ccc(-n3cccc3)cc2)cc1	none
COc1ccc(NC(=O)c2cccnc2)c([N+](=O)[O-])c1	none
COC(=O)N/N=C/c1c[nH]c2ccccc12	none
O=C(COC(=O)/C=C/c1ccco1)Nc1cccc([N+](=O)[O-])c1	G9a block inconclusive, BAZ2B block inconclusive, Sfp inh 32µM, L3MBTL1 inh inconclusive
CCC(C)NC(=O)CC1Oc2ccc(C)cc2NC1=O (stereo not drawn)	G9a block 45µM, Sfp inh inconclusive
O=C(CSc1ncc2c(n1)-c1ccccc1N(Cc1ccc(F)cc1)S2(=O)=O)c1ccc(Cl)cc1	none (no result: Sfp inh, L3MBTL1 inh)
O=C(/C=C/c1cccc(OCc2ccccc2)c1)c1cccnc1	G9a block inconclusive, Sfp inh 50µM
Cc1ccc(CNn2cn[nH]c2=S)cc1	JMJD2A Tudor 8.91µM (no result: G9a block, BAZ2B block, Sfp inh, L3MBTL1 inh)
O=C(Nc1ccccc1)Nc1nnc(SCC(=O)N2CCCCC2)s1	G9a block inconclusive (no result: Sfp inh, L3MBTL1 inh)
CCOc1cc(N2CCOCC2)c(OCC)cc1NC(=O)COC(=O)c1cc2ccccc2cc1O	none
Cc1cc(C(=O)N2CCc3c([nH]c4ccccc34)C2c2cccc(Cl)c2)nn1C (stereo not drawn)	G9a block 39.8µM, JMJD2A Tudor inconclusive, BAZ2B block inconclusive
Cc1ccc(CC(=O)Nc2ccc3c(c2)N(C)C(=O)c2ccccc2S3)cc1	G9a block 3.98µM, JMJD2A Tudor inconclusive, BAZ2B block inconclusive, HP1b chromo inh inconclusive (no result: Sfp inh, L3MBTL1 inh)
O=C(c1ccc(O)cc1)c1ccc(C(=O)c2ccc(O)cc2)cc1	none
COc1ccccc1NC(=O)CCN1C(=O)c2ccccc2C1=O	G9a block 79µM (no result: L3MBTL1 inh)
CN1Cc2c(N3CCOCC3)nc(SCCC#N)c(C#N)c2CC1(C)C	none
O=C(CC12CC3CC(C1)CC(CC(=O)NC1=NCCS1)(C3)C2)NC1=NCCS1	none
Cc1cccc(NC(=S)NCC2CCCO2)c1 (stereo not drawn)	G9a block 50µM (no result: L3MBTL1 inh)
Oc1cc(-n2cccn2)c(O)cc1-n1cccn1	G9a block 0.708µM, JMJD2A Tudor 0.794µM, BAZ2B block 31.6µM, Sfp inh 5.01µM, HP1b chromo inh 2.82µM
Cc1ccc(S(=O)(=O)C/N=C(/NC(=S)N(c2ccccc2)c2ccccc2)c2ccccc2)cc1	G9a block 10µM, JMJD2A Tudor inconclusive, Sfp inh 31.6µM (no result: L3MBTL1 inh)
Cc1ccc(-c2cc3c(n2-c2ccc(F)cc2)CC(C)(C)CC3=O)cc1	none (no result: Sfp inh, L3MBTL1 inh)
O=C(NC(=S)Nc1ccccc1[N+](=O)[O-])c1ccco1	G9a block inconclusive, Sfp inh 56µM (no result: L3MBTL1 inh)
Cc1ccc(-c2nc(SCC(=O)N(C)C3CCS(=O)(=O)C3)[nH]c2-c2ccc(C)cc2)cc1 (stereo not drawn)	G9a block inconclusive, JMJD2A Tudor inconclusive, BAZ2B block 50µM (no result: L3MBTL1 inh)
CN(C)S(=O)(=O)c1cccc(NC(=O)c2ccncc2)c1	none
CC1CCCCN1C(=O)CSc1n[nH]c(-c2ccccc2Cl)n1 (stereo not drawn)	none (no result: Sfp inh, L3MBTL1 inh)
CC(=O)C1=C(C)NC(SCC(N)=O)=C(C#N)C1C (stereo not drawn)	G9a block inconclusive, JMJD2A Tudor 13µM, Sfp inh 40µM, HP1b chromo inh inconclusive (no result: L3MBTL1 inh)
CN(C)S(=O)(=O)c1cccc(NC(=O)COC(=O)/C=C/c2ccco2)c1	G9a block inconclusive, JMJD2A Tudor inconclusive, BAZ2B block inconclusive, HP1b chromo inh inconclusive, L3MBTL1 inh inconclusive
COCCOC(=O)/C(C#N)=C/c1cn(Cc2ccccc2)nc1-c1cccnc1	G9a block inconclusive, JMJD2A Tudor 35.5µM, BAZ2B block 79.4µM, L3MBTL1 inh inconclusive
Nc1ccc(Oc2ccc3nc(-c4ccccc4)c(-c4ccc([N+](=O)[O-])cc4)nc3c2)cc1	G9a block 32µM, JMJD2A Tudor inconclusive, BAZ2B block inconclusive, L3MBTL1 inh inconclusive
CCSc1nnc(NC(=O)C2Cc3ccccc3CN2C(=O)c2ccco2)s1 (stereo not drawn)	G9a block inconclusive, JMJD2A Tudor 79µM, BAZ2B block inconclusive, Sfp inh 40µM, L3MBTL1 inh inconclusive
OCCN(CCO)c1nc(N2CCCCC2)c2nc(N(CCO)CCO)nc(N3CCCCC3)c2n1	G9a block 22µM, BAZ2B block inconclusive
O=[N+]([O-])c1cc(F)cc(F)c1Nc1ccc(F)cc1	JMJD2A Tudor 35µM, HP1b chromo inh inconclusive (no result: G9a block, BAZ2B block, Sfp inh, L3MBTL1 inh)
CCOc1cccc(C2/C(=C(\O)c3ccc4c(c3)OCCO4)C(=O)C(=O)N2Cc2ccncc2)c1 (stereo not drawn)	none (no result: L3MBTL1 inh)
COc1ccc(CCNC(=O)CCc2c(C)nc3cc(-c4ccccc4OC)nn3c2C)c(OC)c1	none (no result: Sfp inh, L3MBTL1 inh)
c1ccc(CNc2nc3ccccc3n3cnnc23)cc1	JMJD2A Tudor inconclusive (no result: L3MBTL1 inh)
COc1cccc(C2C(C(=O)Nc3ccccc3)=C(C)N=c3s/c(=C/c4ccc(OCC(=O)O)cc4)c(=O)n32)c1 (stereo not drawn)	none
Cn1ccc2cc(-c3ccc4ncnc(NCc5cccnc5)c4c3)ccc21	G9a block inconclusive, BAZ2B block inconclusive (no result: JMJD2A Tudor, Sfp inh, HP1b chromo inh)
Oc1c(C(c2ccccn2)N2CCCCC2)cc(Cl)c2cccnc12 (stereo not drawn)	G9a block 7.1µM, JMJD2A Tudor 22µM, BAZ2B block 7.9µM, HP1b chromo inh inconclusive (no result: L3MBTL1 inh)
Cc1ccc(NC(=S)NCC2CCCO2)cc1C (stereo not drawn)	none
CCOC(=O)c1c(C)n(-c2ccc(F)cc2)c2ccc(O)cc12	Sfp inh inconclusive (no result: L3MBTL1 inh)

Screens deposited in PubChem BioAssay by National Center for Advancing Translational Sciences (NCATS).
